G9a block: blocks human histone lysine methyltransferase G9a. Q96KQ7. G9a H3K9 monomethylation, AlphaScreen, 2 h. Potency, µM (doses to about 102 µM), for the others: at the highest dose activity, negative = inhibition, actives largely listed as inhibitors. 8.8% of 350,000 active. AID 504332; further: on the % scale 0 is the no-effect control and ±100 the full control effect; nearly all actives have a fitted effect of over 75% in size
Target sequence (Q96KQ7 913-1193 limits assumed): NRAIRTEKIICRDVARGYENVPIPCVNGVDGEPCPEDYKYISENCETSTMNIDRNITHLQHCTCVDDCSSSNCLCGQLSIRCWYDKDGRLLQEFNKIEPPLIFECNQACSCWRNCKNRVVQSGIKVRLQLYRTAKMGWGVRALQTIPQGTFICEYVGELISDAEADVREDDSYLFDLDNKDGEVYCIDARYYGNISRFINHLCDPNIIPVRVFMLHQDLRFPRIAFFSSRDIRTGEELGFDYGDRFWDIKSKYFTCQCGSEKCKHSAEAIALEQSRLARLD
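Enzyme 20 nM + cpd, 15 min RT; add b-H3K9 pep 500 nM / SAM 20 uM; 2 h RT; anti-H3K9me1 Ab 0.5 ug/mL + SA donor / anti-rabbit acceptor beads 20 ug/mL each, 10 min; AlphaScreen read.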
VDR inhibitor: blocks the human vitamin D receptor; P11473; VDR-SRC2-3 peptide fluorescence polarization, 2 h; Potency, µM, for inactives: max response, negative = inhibition, hits mostly inhibitors; 0.93% of 400,000 active; further: on the % scale 0 is the no-effect control and ±100 the full control effect
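Reagent solutions, kept cold and dark, are dispensed first; compounds are then pinned in at 23 nl, plates briefly spun, and incubated 2 h at ambient temperature. Inhibition of VDR–SRC2-3 peptide binding is read by fluorescence polarization.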
Glioma ERSR ind: inducers of ER stress response in human glioma cells. AID 602332. U87-MG GRP78 promoter luciferase reporter, 16 h. Potency, µM, without a hit: at the highest dose activation, usual class: activators. 0.02% of 420,000 active; further: series mostly up to about 76 µM; % of control where 0% means no effect; nearly all actives have a fitted effect of over 35% in size
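ERSR induction read as luciferase luminescence (Bright-Glo, 10 min at room temperature) in stably transfected human U87-MG glioma cells exposed to compounds for 16 h, using GRP78 as sensor.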
ALOX12 inh: inhibitors of human 12S-lipoxygenase ALOX12. P18054. purified 12hLO, xylenol orange hydroperoxide absorbance. Potency, µM (top dose mostly 108 µM), inactives show at the top dose activity change, negative = inhibition, hits mostly inhibitors. 1.1% of 580,000 active. AID 1671190; further: on the % scale 0 is the no-effect control and ±100 the full control effect
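Hydroperoxide product was detected by ferrous iron/xylenol orange as the 573 to 405 nm absorbance ratio. Arachidonic acid at 40 uM (final) was turned over for 30 min at room temperature by 150 nM human 12hLO, pH 7.0 Hepes buffer, after 15 min compound preincubation.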
Sfp PPTase inh: inhibitors of Bacillus subtilis Sfp phosphopantetheinyl transferase; 3.5% of 310,000 active; Biochemical Sfp PPTase activity, qHTS; Q9F4F7; Potency, µM, for inactives: largest response in the series, negative = inhibition, usual class: inhibitors;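 further: the enzyme is Sfp with the accession as filed and its product quenches rhodamine fluorescence; 0% = enzyme reaction without inhibitor and -100% = no enzyme wells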
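After 15 min at room temperature with compound, 15 nM Sfp received 5 uM rhodamine-CoA plus 12.5 uM BHQ-2-ybbR (50 mM Hepes pH 7.6, 10 mM MgCl2). Rate came from the fluorescence difference over 30 min, ex 525/em 598 nm.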
The depositor's hits bear a star; ? = inconclusive; / = no result shown; [ ] = dose if it differs, or a comment. This excerpt belongs to a sample that is enriched for hits. The call rests on the fitted dose curve; in most records, active means well fitted curve in the direction sought with a large enough effect; inconclusive means small, poorly fitted or top-dose-only effect, or another doubt; inactive means no such curve, though single readings can be large; an effect the other way counts as inactive or inconclusive. Potency means the concentration at half of the fitted maximal effect.

SMILES	G9a block	VDR inhibitor	Glioma ERSR ind	ALOX12 inh	Sfp PPTase inh
CCCc1ccc(NC(=O)c2nccnc2N)cc1	/	/	/	27%	/
CSc1oc(-c2ccco2)nc1S(=O)(=O)c1ccc(Br)cc1	40µM*	-12%	-1%	-6%[57.4 µM]	-2%
COc1ccc(-n2nc(C(=O)NCC(=O)Nc3cccc(Cl)c3)c3ccccc3c2=O)cc1OC	8%	2%	-1%	-5%	56µM*
Cc1ccc(CN(C)C(=O)CS(=O)(=O)Cc2nc(-c3ccccc3)oc2C)cc1	/	/	/	4%	/
N#Cc1ccc(Oc2ccc(-c3ccccc3)cc2)cc1	/	/	/	-7%	/
O=C(NC(=S)NNC(=O)[C@H]1C[C@@H]1c1ccccc1)c1ccc(F)cc1	/	-1%	1%	13%	?
CCCc1sc(N)nc1-c1ccc(C)cc1	56µM*	1%	-1%	53%	2%
CC(C)CSc1nnc(SCC(=O)NCc2ccccc2)s1	/	/	/	29%	/
COc1ccc(NC(=O)c2sc3ncnc(N(C)c4ccccc4)c3c2C)cc1Cl	/	/	/	-6%	/
Cc1cc(NC2=CC(=O)C(=O)c3ccccc32)no1	/	?	9%	40µM*	/
CC(=O)C1=C(O)C(=O)N(c2cc(C(C)(C)C)on2)C1c1ccc(Br)cc1 (centres undefined)	45µM*	?	4%	45µM*	-15%
CN1C(=O)Cc2cc(C(=O)CSc3nnc(C4CC4)n3C3CC3)ccc21	/	/	/	-6%	/
Cc1ccc2nc3c(c(C(=O)O)c2c1)CCC3	50µM*	2%	-1%	-20%	17%
CC(=O)Oc1ccc2c(c1)O/C(=C\c1ccncc1)C2=O	/	-13%	7%	/	3%
COc1ccc(COC(=O)N/C=C/c2ccco2)cc1	50µM*	-23%	-1%	?	-10%
CN(C)c1ccc(CN(CC2CCCO2)C(=O)COc2ccccc2Cl)cc1 (centres undefined)	13µM*	8%	0%	-20%	/
Cc1ccc(NC(=O)CN(C)CC(=O)Nc2cccc(F)c2)cc1S(=O)(=O)N1CCCCCC1	5.6µM*	2%	-9%	-14%	-20%
CCCCNC(=S)NC(=O)c1ccccc1Br	-15%[59 µM]	0%	0%	0%	14%
COc1ccc(CNC(=O)c2ccc3c(c2)N(C)C(=O)CS3=O)cc1 (centres undefined)	-6%	-18%	1%	-81%	45µM*
CCn1c(-c2cc(-c3cccc(OC)c3)nc3ccccc23)n[nH]c1=S	1.1µM*	1%	-4%	?	?
CSc1nnc(C)c(/C=C/NOCc2ccc(Cl)cc2)n1	13µM*	5%	-4%	?	14%
Cc1c(C(=O)Nc2ccccc2[N+](=O)[O-])csc1-c1ccccc1	25µM*	-1%	-3%	-27%	1%
CCn1cc(C(=O)NCC(C)C)c(=O)c2cc(F)c(N3CCN(C(=O)c4ccco4)CC3)cc21	8%	-4%	-2%	-26%	6%
c1cncc(CNc2ncncc2-c2ccoc2)c1	-14%[0.501 µM]	50µM*	-4%	?	79µM*
CC12CCC(C(=O)N(CCCCN3CCN(Cc4ccccc4)CC3)C1=O)C2(C)C (centres undefined)	56µM*	-7%	-4%	?	11%
SMILES	G9a block	VDR inhibitor	Glioma ERSR ind	ALOX12 inh	Sfp PPTase inh
CCc1cc[n+](-c2nc([O-])sc2C=O)cc1	?	-3%	-7%	?	50µM*
CN=C1NN=C(c2cc(C)n(-c3c(C)n(C)n(-c4ccccc4)c3=O)c2C)CS1	?	7%	-2%	-9%	50µM*
O=C(O/N=C\c1ccc(N2CCCCC2)c([N+](=O)[O-])c1)c1ccc(Cl)cc1Cl	40µM*	-12%	-1%	0%	12%
CC(C)c1ccc2c(c1)NC(c1ccncc1)=NC(c1cccs1)=N2	?	6%	/	?	/
CCCC(=O)Nc1nnc(Cc2c[nH]c3ccccc23)s1	/	/	/	27%	/
Cc1cc(Br)ccc1NC(=O)CNC(=O)CCc1ncc(-c2ccc(F)cc2)o1	/	/	/	-19%	/
COc1cc2ncnc(NCc3ccccc3)c2cc1OC	71µM*	-8%	-4%	0%	-11%
O=C(NC(=S)Nc1ccc(N2CCOCC2)c(Cl)c1)c1cccs1	1%	-3%	4%	?	1%
CCN(CC)c1ccc(/C=C/c2sc3ccccc3[n+]2CCCCI)cc1	/	/	-8%	/	/
Cc1ccc(S(=O)(=O)CNC(=O)c2ccccc2)cc1	?	0%	3%	-7%	10%

Screens as filed in PubChem.
